Most compounds without a hit are left out; they make up all but 2.9% or so of the library.
p53 reactivator – mutant p53 re-activation in reporter cells | H1299 p53-A138V BP100-luciferase reporter, luminescence, 24 h | Potency, µM (top dose mostly 92.2 µM), usual class: activators | 320,000 tested, 0.063% active | AID 504706; note: nearly all actives have a fitted effect of over 45% in size
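H1299 (p53-null), stable ts p53-A138V + BP100-Luc; 1000 cells/well, Opti-MEM/10% FBS; cpd 4 pt, 1:5; 24 h, 37 deg C, 5% CO2; detection reagent 10 min RT; luminescence.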
LDHA inh – blocks human lactate dehydrogenase A. 480,000 tested, 0.15% active. activity change, % (values are at about 110 or 230 µM). purified LDHA, NADH/diaphorase-resazurin fluorescence; active compounds read low. AID 1347041; in the data active = activity change below about -30%; inconclusive = mostly about -25% to -30%
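Enzyme activity of human lactate dehydrogenase 5 (2 nM; 0.06 mM NADH, 0.2 mM pyruvate, 5 min, RT) is measured via a resazurin/diaphorase fluorescence readout of residual NADH.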
GLP1R inv ag – inverse agonists of human GLP-1 receptor. 410,000 tested, 1.6% active. P43220. HEK293 GLP-1R CRE-luciferase, luminescence, 24 h; GLP-1R form is constitutively active. Potency, µM (doses to about 38.3 µM), hits mostly inhibitors; note: nearly all actives have a fitted effect of over 55% in size
Target sequence (P43220 whole entry, looked up): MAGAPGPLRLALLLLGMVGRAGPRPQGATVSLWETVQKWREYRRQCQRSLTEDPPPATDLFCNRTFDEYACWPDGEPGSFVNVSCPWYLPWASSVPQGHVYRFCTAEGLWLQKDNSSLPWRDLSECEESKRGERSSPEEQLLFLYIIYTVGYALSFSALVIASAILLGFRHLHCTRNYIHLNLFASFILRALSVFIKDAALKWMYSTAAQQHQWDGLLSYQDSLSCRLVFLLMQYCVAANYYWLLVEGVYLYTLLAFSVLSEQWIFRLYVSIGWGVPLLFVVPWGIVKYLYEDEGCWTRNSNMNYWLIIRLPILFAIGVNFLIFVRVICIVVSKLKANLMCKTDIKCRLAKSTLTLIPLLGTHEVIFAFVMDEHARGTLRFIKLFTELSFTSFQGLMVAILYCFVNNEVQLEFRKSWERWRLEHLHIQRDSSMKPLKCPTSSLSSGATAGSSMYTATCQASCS
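Using stably transfected HEK293 (constitutively active GLP-1R, cAMP-luciferase reporter), compounds were incubated 24 hr and luciferase measured by luminescence.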
GLP1R ag – activates the human GLP-1 receptor. P43220. HEK293 GLP-1R CRE-luciferase, luminescence, 4-6 h; cells express a hypersensitive GLP-1R form. Potency, µM (titrated, usually from 45.6 µM), most hits filed as activators. 380,000 tested, 0.007% active. AID 624172
GLP1R cytotox – cytotoxicity in counter-screen for GLP-1R inverse agonists; HEK293 cAMP-luciferase reporter cells, luminescence, 24 h; Potency, µM (highest dose often 38.3 µM), usual class: inhibitors; 410,000 tested, 0.13% active;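 note: loss of luciferase light is scored as toxicity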
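To flag toxic compounds, the library was rerun on cells for 24 hr at 37 deg C and 5% CO2. Viability-linked luminescence was captured 12 min after adding luciferase detection reagent.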
ClpP mod – qHTS Assay for Activators of ClpP. Potency, µM (titrated, usually from 57.5 µM). AID 651965, 2013. purified B. subtilis ClpP, FRET peptide cleavage, 20 min. 340,000 tested, 1.9% active. ATP-dependent Clp protease proteolytic subunit (Bacillus subtilis (strain 168)), P80244; active = well fitted falling curve with a large enough effect; inconclusive = small, poorly fitted or top-dose-only effect; inactive = no such curve, though single readings can be large or run the other way; note: the source files actives as falling curves though it sought activators and does not explain the sign; nearly all actives have a fitted effect of over 65% in size
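ClpP 10 microg/mL final, pH 8 Tris/KCl buffer with BSA, glycerol, Tween-20; compound pinned in; FRET-FV substrate; RT 20 min; Ex320/Em430; ΔFRET vs ADEP 5.8 microM, DMSO, no enzyme.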
Numbers stand for hits; 0 = inactive; ? = inconclusive; - = no result shown. Unless noted, calls come from the whole dose curve; as a rule, active = well fitted curve in the direction sought with a large enough effect; inconclusive = small, poorly fitted or top-dose-only effect, or another doubt; inactive = no such curve, though single readings can be large; an effect the other way counts as inactive or inconclusive.

SMILES	p53 reactivator	LDHA inh	GLP1R inv ag	GLP1R ag	GLP1R cytotox	ClpP mod
CCC(Oc1ccccc1)C(=O)Nc1nnc(C)s1 (configuration not stated)	0	0	0	0	0	0
C=CCn1c(SCC(=O)Nc2sccc2C(N)=O)nc2sc(C)c(C)c2c1=O	0	0	0	0	?	0
CCOC(=O)C1=C(C)N(CC)C(=S)NC1c1ccc(Cl)cc1 (configuration not stated)	0	0	10µM	0	?	0
CC(C)(CO)NC(=O)C12CC3CC(CC(Br)(C3)C1)C2	0	0	0	0	0	20µM
CCOC(=O)N1CCN(c2c(NCc3ccccc3Cl)c(=O)c2=O)CC1	0	0	?	0	0	0
O=C1Nc2ccc([N+](=O)[O-])cc2OC1CCN1CCN(Cc2ccc3c(c2)OCO3)CC1 (configuration not stated)	0	0	?	0	0	-
CCC1CCCCN1CCCNC(=O)C(C)n1nc(C)c2sc3ccccc3c2c1=O (configuration not stated)	0	0	7.9µM	0	?	0
COc1cc2ccccc2cc1C(=O)Nc1ccc(N2CCN(C)CC2)cc1	20µM	0	?	0	?	0
COC(=O)c1cc(OC)c(OC)cc1NC(=O)CCCCCN1C(=O)CCC1=O	0	0	0	0	0	28µM
C=C(C)CNC(=S)N/N=C/c1ccc(N2CCOCC2)cc1	0	0	10µM	0	?	-
CC(C)Oc1cccc(-c2cc(C(=O)NC(=S)N(C)c3ccccc3C(=O)O)c3ccccc3n2)c1	0	0	0	0	0	6.3µM
C(#Cc1ccccc1)Cn1nnc2ccccc21	?	0	0	0	0	28µM
CCOC(OCC)c1cn(Cc2ccc3c(c2)C(=O)c2ccccc2C3=O)nn1	0	-	-	-	-	-
CCOC(=O)c1cnn(-c2ccc(Cl)cc2)c1C1CCN(C(=O)OC(C)(C)C)CC1	0	0	10µM	0	0	0
Cc1cccc(C)c1NC(=O)NC1CCc2ccccc21 (configuration not stated)	0	0	0	0	0	0
CN1CCc2cc3c(c4c2C1CC41CCC(=NO)CC1)OCO3 (configuration not stated)	0	0	0	0	0	32µM
CC(C)n1ncc2c(C(=O)Nc3cccc(C#N)c3)cc(C3CC3)nc21	0	0	8.9µM	0	0	0
O=C(c1ccc(S(=O)(=O)c2cccc(Cl)c2)c([N+](=O)[O-])c1)N1CCN(Cc2ccccc2)CC1	0	0	?	0	0	0
CCCCC1CCC(C(=O)Nc2ccccc2N2CCOCC2)CC1 (configuration not stated)	0	0	10µM	0	0	0
CCc1nc(C)cn1S(=O)(=O)c1cc(C)c(OC)cc1C	0	0	0	0	0	0
Cc1cc(C)cc(OCC(=O)Nc2cccc(-c3nc4ccccc4[nH]3)c2)c1	-	0	?	-	0	0
Nc1ccc2oc3ccccc3c2c1	?	0	0	0	0	17.8µM
CCOc1cccc(C2c3[nH]c4ccccc4c3CCN2C(=O)CSCc2ccc(F)cc2)c1 (configuration not stated)	-	0	?	-	0	0
Cc1ccc(-c2noc(C3CCCN(C(=O)c4ccc(Cl)cc4)C3)n2)o1 (configuration not stated)	0	0	?	0	0	-
CCOC(=O)CN1C(=O)C(CC)Oc2ccccc21 (configuration not stated)	0	0	0	0	0	0
Cc1ccccc1NC(=O)N1CCc2c(sc3c2CCCC3)C1c1ccccc1 (configuration not stated)	-	0	10µM	-	0	0
O=C(/C=C/c1ccc(Cl)cc1Cl)c1ccc(O)cc1	-	0	-	-	-	-
CCC(C)(C)NC(=O)C(c1ccccn1)N(C(=O)c1csnn1)C1CCCCC1 (configuration not stated)	0	0	0	0	0	-
